The values below come from PubChem BioAssay (Tox21).

Experiment [1] addresses Retinoic acid receptor RXR-alpha (Homo sapiens) (UniProt P19793). Kind of experiment: qHTS assay to identify small molecule agonists of the RXR signaling pathway (AID 1159527; calls by dose curve; also: nearly all actives have a fitted effect of over 35% in size; also: potency is read from the fitted curve at half-maximal effect). A digest of the protocol:
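Reporter activation is measured as beta-lactamase activity via FRET substrate cleavage (emission 460/530 nm) in HEK 293T cells expressing an RXR-alpha-driven bla construct, following 16 hr compound exposure at 37 C.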

A short description of experiment [2]: qHTS assay to identify small molecule agonists of the RXR signaling pathway - cell viability counter screen (AID 1159529). Also: series mostly up to about 77 µM; nearly all actives have a fitted effect of over 50% in size. In a few lines: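 Tox21 10K compounds were tested for cytotoxicity against GeneBLAzer RXR-alpha HEK 293T cells grown in 2% charcoal-stripped FBS. Exposure lasted 16 hr at 37 C, 5% CO2; viability read by CellTiter-Glo luminescence.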
In general terms: In qHTS, concentration-response curves come from the screen itself.

Experiment [3] is described as follows: qHTS assay to identify small molecule antagonists of the retinoid acid receptor (RAR) signaling pathway - cell viability counter screen (AID 1159551). Also: nearly all actives have a fitted effect of over 35% in size. A digest of the protocol: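 Measured by luminescent ATP detection, viability reflects C3RL4 cells treated 6 h at 37 C with test chemicals in the presence of 1 uM (final) retinol.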
The nature of experiment [4]: qHTS assay to identify small molecule antagonists of the retinoic acid receptor (RAR) signaling pathway (AID 1159552; also: nearly all actives have a fitted effect of over 50% in size; also: potency is read from the fitted curve at half-maximal effect). In a few lines:
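Overnight-plated C3RL4 reporter cells get compound, then retinol to 1 uM final; plates sit 6 hr at 37 C, 5% CO2. A luciferase reagent is added and light output recorded after 30 min at room temperature.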

Experiment [5] is described as follows: qHTS assay to identify small molecule agonists of the retinoic acid receptor (RAR) signaling pathway (AID 1159553). Also: potency is read from the fitted curve at half-maximal effect. In a few lines:
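6 hr compound exposure (DMSO vehicle) of overnight-plated C3RL4 RARE-luc cells at 37 C; luminescence quantified after 30 min RT with luciferase reagent.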

Experiment [6] in a line: qHTS assay to identify small molecule antagonists of the estrogen related receptor (ERR) signaling pathway from Tox21 library - cell viability counter screen (AID 1224834). Also: nearly all actives have a fitted effect of over 30% in size. A digest of the protocol:
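Seeded ERR cells were rested 6 h at 37 C/5% CO2 before compounds, positive and negative controls or DMSO were added. Incubation continued for 17.5 h, and viability was then quantified by CellTiter-Fluor fluorescence.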

Structures are written as SMILES. Records with an inconclusive call do not appear. Calls of active or inactive are those of the source. Unless noted, calls follow the shape of the dose curve; as a rule, active = well fitted curve in the direction sought with a large enough effect in the repeat runs; inconclusive = weak or mixed curves; inactive = no such curve, though single readings can be large; an effect the other way counts as inactive or inconclusive.

Retinoic acid receptor RXR-alpha (Homo sapiens), sequence (P19793 whole entry, looked up): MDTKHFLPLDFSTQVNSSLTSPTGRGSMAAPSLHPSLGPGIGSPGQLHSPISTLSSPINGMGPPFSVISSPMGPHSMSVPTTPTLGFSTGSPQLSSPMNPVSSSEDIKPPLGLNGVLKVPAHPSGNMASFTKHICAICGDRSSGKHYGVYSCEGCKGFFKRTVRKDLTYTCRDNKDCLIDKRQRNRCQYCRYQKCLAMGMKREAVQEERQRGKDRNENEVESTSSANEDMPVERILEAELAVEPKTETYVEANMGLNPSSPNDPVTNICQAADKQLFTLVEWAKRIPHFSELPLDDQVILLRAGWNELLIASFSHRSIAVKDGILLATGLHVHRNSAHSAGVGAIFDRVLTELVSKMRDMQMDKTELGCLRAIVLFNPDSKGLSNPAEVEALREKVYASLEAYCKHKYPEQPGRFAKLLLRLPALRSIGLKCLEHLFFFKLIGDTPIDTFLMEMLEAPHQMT

`CC(=O)NC1CCSC1=O` (configuration not stated): the Potency entry in experiment [1], in experiment [2], in experiment [3], in experiment [4], in experiment [5] and in experiment [6] was “inactive” each time.

Turning to `CCOC(=O)C(Cl)C(C)=O` (configuration not stated), the Potency entry in experiment [1], in experiment [2], in experiment [3], in experiment [4], in experiment [5] and in experiment [6] was “inactive” in each case.

For the molecule `COP(=O)(OC)O/C(=C/Cl)c1cc(Cl)c(Cl)cc1Cl`, the Potency result in experiment [1], in experiment [2] and in experiment [3] was “inactive” throughout. Moreover, in experiment [4], the Potency is 57.5 µM (active).

Take `CN1C(=O)NC(=O)C(C)(C2=CCCCC2)C1=O` (configuration not stated): the Potency entry in experiment [1], in experiment [2], in experiment [3], in experiment [4] and in experiment [5] was “inactive” throughout.

Take `O=[Se]=O`: the Potency result in experiment [1], in experiment [2], in experiment [3], in experiment [4], in experiment [5] and in experiment [6] was “inactive” throughout.

For the molecule `C=C(C#N)CCC#N`, the Potency entry in experiment [1], in experiment [2], in experiment [3], in experiment [4], in experiment [5] and in experiment [6] was “inactive” throughout.

For `O=C(O)CC(Cl)C(=O)O` (configuration not stated), the Potency entry in experiment [1], in experiment [2], in experiment [3] and in experiment [4] was “inactive” throughout.

As for `O=S(=O)(Cl)c1ccccc1`, the Potency entry in experiment [1], in experiment [2], in experiment [3], in experiment [4] and in experiment [5] was “inactive” in each case.

With `C[N+](C)(C)CCCl`, the Potency entry in experiment [1], in experiment [2], in experiment [3], in experiment [4] and in experiment [5] was “inactive” each time.

As to `C/C=C/C=O`, the Potency entry in experiment [1], in experiment [2], in experiment [3], in experiment [4] and in experiment [5] was “inactive” in each case.

With `COP(=S)(OC)Oc1cc(Cl)c(I)cc1Cl`, the Potency result in experiment [1], in experiment [2], in experiment [3], in experiment [4] and in experiment [5] was “inactive” in each case.

Regarding `CN(N=O)c1ccc([N+](=O)[O-])cc1`, the Potency entry in experiment [1], in experiment [2], in experiment [3], in experiment [4], in experiment [5] and in experiment [6] was “inactive” throughout.

Turning to `ClCc1ccccc1`, the Potency entry in experiment [1], in experiment [2], in experiment [3], in experiment [4] and in experiment [5] was “inactive” each time.

With `Nc1ccc([N+](=O)[O-])cc1[N+](=O)[O-]`, the Potency entry in experiment [1], in experiment [2] and in experiment [3] was “inactive” throughout.

Turning to `CCCCN=C=O`, the Potency result in experiment [1], in experiment [2], in experiment [3], in experiment [4], in experiment [5] and in experiment [6] was “inactive” throughout.

In the case of `C=CC(=O)OCCCCO`, the Potency result in experiment [1] and in experiment [2] was “inactive” in each case.

For the molecule `N#CCc1ccccc1`, the Potency entry in experiment [1], in experiment [2], in experiment [3], in experiment [4] and in experiment [5] was “inactive” each time.

Consider `N#C/C(N)=C(/N)C#N`, for which the Potency result in experiment [1], in experiment [2], in experiment [3] and in experiment [4] was “inactive” each time.

For `O=C(O)C(F)(F)C(F)(F)C(F)(F)C(F)(F)C(F)(F)C(F)(F)C(F)(F)C(F)(F)C(F)(F)C(F)(F)F`, the Potency in experiment [1] was 11.6 µM (active). The Potency result in experiment [2], in experiment [3], in experiment [4], in experiment [5] and in experiment [6] was “inactive” each time.

`COC(=O)C(Br)CBr` (configuration not stated): the Potency result in experiment [1], in experiment [2], in experiment [3], in experiment [4] and in experiment [5] was “inactive” throughout.

With `CCOP(=O)(OCC)Oc1ccc([N+](=O)[O-])cc1`, the Potency result in experiment [1], in experiment [2], in experiment [3], in experiment [4], in experiment [5] and in experiment [6] was “inactive” throughout.

With `CC(C)(Cl)[N+](=O)[O-]`, the Potency result in experiment [1], in experiment [2], in experiment [3], in experiment [4] and in experiment [5] was “inactive” in each case.

`CCOC(=O)CBr`: the Potency entry in experiment [1], in experiment [2], in experiment [3], in experiment [4], in experiment [5] and in experiment [6] was “inactive” each time.

In the case of `ClCc1cccc(Cl)c1`, the Potency result in experiment [1], in experiment [2], in experiment [3], in experiment [4] and in experiment [5] was “inactive” throughout.

Take `C=CCCl`: the Potency result in experiment [1], in experiment [2], in experiment [3], in experiment [4] and in experiment [5] was “inactive” in each case.

As for `ClP(Cl)(Cl)(Cl)Cl`, the Potency result in experiment [1], in experiment [2] and in experiment [3] was “inactive” throughout.

For `Cn1cc[n+](C)c1` (tested in a mixture with another compound), the Potency result in experiment [1], in experiment [2], in experiment [3], in experiment [4], in experiment [5] and in experiment [6] was “inactive” throughout.

`CCOP(=O)(OCC)SCCSCC`: the Potency result in experiment [1], in experiment [2], in experiment [3], in experiment [4] and in experiment [5] was “inactive” in each case.

With `CCC(Br)(CC)C(=O)NC(N)=O`, the Potency result in experiment [1], in experiment [2], in experiment [3] and in experiment [4] was “inactive” throughout.

Turning to `CN1C(=O)C(O)N=C(c2ccccc2)c2cc(Cl)ccc21` (configuration not stated), the Potency entry in experiment [1], in experiment [2], in experiment [3] and in experiment [5] was “inactive” throughout. Besides, the Potency in experiment [4] is 63.3 µM (active).

With `CCC(COC(=O)c1cc(OC)c(OC)c(OC)c1)(c1ccccc1)N(C)C` (configuration not stated), the Potency entry in experiment [1] and in experiment [2] was “inactive” throughout.

Take `Oc1ccc(Cl)c(Cl)c1Cl`: the Potency result in experiment [1], in experiment [2], in experiment [3] and in experiment [5] was “inactive” each time. Moreover, in experiment [4], the Potency is 63.4 µM (active).

With `O=C(CBr)c1ccccc1`, the Potency result in experiment [1], in experiment [2], in experiment [3] and in experiment [4] was “inactive” in each case.

With `NNC(=O)c1cccnc1`, the Potency result in experiment [1], in experiment [2], in experiment [3] and in experiment [4] was “inactive” in each case. In addition, the Potency in experiment [5] was 30.7 µM (active).

Turning to `CC(C)O.CC(C)O.OCCN(CCO)CCO.OCCN(CCO)CCO.[Ti]`, the Potency result in experiment [1], in experiment [2], in experiment [3], in experiment [4] and in experiment [5] was “inactive” throughout.

On to `COC(N)=O`, for which the Potency entry in experiment [1], in experiment [2], in experiment [3], in experiment [4], in experiment [5] and in experiment [6] was “inactive” in each case.

As to `O=Cc1ccc(Cl)cc1Cl`, the Potency result in experiment [1], in experiment [2], in experiment [3], in experiment [4], in experiment [5] and in experiment [6] was “inactive” in each case.

For the molecule `Cl/C=C\C[N+]12CN3CN(CN(C3)C1)C2`, the Potency result in experiment [1], in experiment [2], in experiment [3] and in experiment [6] was “inactive” throughout.

On to `COC(=O)c1cncn1C(C)c1ccccc1` (configuration not stated), for which the Potency result in experiment [1], in experiment [2], in experiment [3], in experiment [4], in experiment [5] and in experiment [6] was “inactive” in each case.

Regarding `c1ccoc1`, the Potency entry in experiment [1] and in experiment [3] was “inactive” in each case.

In the case of `CCCCNP(N)(N)=S`, the Potency result in experiment [1], in experiment [2], in experiment [3] and in experiment [6] was “inactive” each time.

For `C=CC(=O)OCC(C)C`, the Potency entry in experiment [1], in experiment [2], in experiment [3] and in experiment [6] was “inactive” throughout.
